# In publication PMC7862700, “An all-to-all approach to the identification of sequence-specific readers for epigenetic DNA modifications on cytosine”:
# Legend:
# Test in all cases: DAPPL (digital affinity profiling via proximity ligation, sequencing); 10 mM Tris-HCl pH 7.5, 50 mM NaCl, 1 mM DTT, 4% glycerol, room temperature, 30 min; GST-TFs on glutathione beads, 16-mer random dsDNA library, 0.1% formaldehyde crosslink after washing; high values mean tight binding
# FLI1 = molecular target: T1, FLI1 (Homo sapiens, UniProt Q01543 1-452); conditions: protein: recombinant; tags: N-terminal GST; dsDNA, one strand shown
# T1 sequence: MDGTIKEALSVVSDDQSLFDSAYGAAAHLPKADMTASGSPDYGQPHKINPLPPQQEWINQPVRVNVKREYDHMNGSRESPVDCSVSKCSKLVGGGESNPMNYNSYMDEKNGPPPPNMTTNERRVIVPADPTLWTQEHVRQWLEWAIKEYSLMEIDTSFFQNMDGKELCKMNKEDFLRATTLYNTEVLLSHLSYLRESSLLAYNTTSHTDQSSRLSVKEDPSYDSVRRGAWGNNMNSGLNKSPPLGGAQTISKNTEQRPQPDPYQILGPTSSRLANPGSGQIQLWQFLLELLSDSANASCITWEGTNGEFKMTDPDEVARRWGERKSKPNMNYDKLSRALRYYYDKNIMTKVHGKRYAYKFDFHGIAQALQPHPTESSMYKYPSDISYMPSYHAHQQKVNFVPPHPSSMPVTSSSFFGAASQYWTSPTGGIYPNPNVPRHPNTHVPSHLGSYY
# Outline: (§1)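 Pools were built from human transcription factors expressed in yeast as GST fusions, captured on glutathione beads and DNA-barcoded, along with a tag-only sample. Incubation with 200 nmole of a 16-mer random double-stranded DNA library lasted 30 min at room temperature in Tris/NaCl/DTT/glycerol buffer, and was followed by washing, 0.1% formaldehyde crosslinking, proximity ligation, PCR amplification and Illumina NextSeq500 sequencing. Binding signal is the quotient of each hexamer's read frequency for a factor and its frequency for the tag-only sample.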
# ELK1 = molecular target: T2, ELK1 (Homo sapiens, UniProt P19419 1-428); conditions: protein: recombinant; tags: N-terminal GST; dsDNA, one strand shown
# T2 sequence: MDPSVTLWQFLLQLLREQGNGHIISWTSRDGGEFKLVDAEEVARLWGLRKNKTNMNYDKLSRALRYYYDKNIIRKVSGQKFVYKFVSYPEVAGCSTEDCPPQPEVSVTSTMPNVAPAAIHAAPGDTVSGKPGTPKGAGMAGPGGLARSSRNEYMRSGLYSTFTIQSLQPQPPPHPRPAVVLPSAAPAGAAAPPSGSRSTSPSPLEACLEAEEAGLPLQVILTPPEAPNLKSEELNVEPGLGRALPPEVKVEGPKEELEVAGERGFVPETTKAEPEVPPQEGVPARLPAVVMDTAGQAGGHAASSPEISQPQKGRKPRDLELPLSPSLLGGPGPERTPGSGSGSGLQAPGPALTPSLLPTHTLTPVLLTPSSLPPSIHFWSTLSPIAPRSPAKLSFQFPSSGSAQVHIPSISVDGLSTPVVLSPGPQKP
# Outline: as §1
# GABPA = molecular target: T3, GABPA (Homo sapiens, UniProt Q06546 1-454); conditions: protein: recombinant; tags: N-terminal GST; dsDNA, one strand shown
# T3 sequence: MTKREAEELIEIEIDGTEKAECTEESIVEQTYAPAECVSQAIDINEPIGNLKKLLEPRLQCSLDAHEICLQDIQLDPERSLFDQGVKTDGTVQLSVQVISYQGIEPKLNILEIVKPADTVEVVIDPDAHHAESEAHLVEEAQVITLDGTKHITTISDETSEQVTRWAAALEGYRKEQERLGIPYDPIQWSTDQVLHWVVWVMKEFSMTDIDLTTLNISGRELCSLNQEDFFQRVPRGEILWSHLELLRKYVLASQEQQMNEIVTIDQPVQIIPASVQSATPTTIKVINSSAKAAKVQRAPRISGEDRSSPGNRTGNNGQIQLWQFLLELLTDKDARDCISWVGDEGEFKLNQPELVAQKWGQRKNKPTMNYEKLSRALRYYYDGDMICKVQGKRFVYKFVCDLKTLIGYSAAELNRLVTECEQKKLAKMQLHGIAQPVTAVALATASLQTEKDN
# Outline: as §1
# ERG = molecular target: T4, ERG (Homo sapiens, UniProt P11308 1-479); conditions: protein: recombinant; tags: N-terminal GST; dsDNA, one strand shown
# T4 sequence: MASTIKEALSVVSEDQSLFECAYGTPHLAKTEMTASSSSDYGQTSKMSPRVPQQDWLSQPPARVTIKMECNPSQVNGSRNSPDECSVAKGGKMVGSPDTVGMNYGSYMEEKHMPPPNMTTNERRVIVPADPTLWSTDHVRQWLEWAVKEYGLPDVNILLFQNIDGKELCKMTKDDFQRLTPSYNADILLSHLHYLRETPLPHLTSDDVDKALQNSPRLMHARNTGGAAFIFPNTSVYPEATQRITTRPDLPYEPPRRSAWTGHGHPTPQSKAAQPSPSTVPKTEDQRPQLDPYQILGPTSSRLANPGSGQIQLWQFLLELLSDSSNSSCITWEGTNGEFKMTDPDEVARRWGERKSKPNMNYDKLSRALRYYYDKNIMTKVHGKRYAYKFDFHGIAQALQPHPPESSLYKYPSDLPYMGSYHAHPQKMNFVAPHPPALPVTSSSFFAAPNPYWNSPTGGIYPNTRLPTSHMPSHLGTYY
# Outline: as §1
# ELF1 = ELF1 (Homo sapiens, UniProt P32519 1-619); conditions: protein: recombinant; tags: N-terminal GST; dsDNA, one strand shown
# Outline: as §1
# EHF = molecular target: T5, EHF (Homo sapiens, UniProt Q9NZC4 1-300); conditions: protein: recombinant; tags: N-terminal GST; dsDNA, one strand shown
# T5 sequence: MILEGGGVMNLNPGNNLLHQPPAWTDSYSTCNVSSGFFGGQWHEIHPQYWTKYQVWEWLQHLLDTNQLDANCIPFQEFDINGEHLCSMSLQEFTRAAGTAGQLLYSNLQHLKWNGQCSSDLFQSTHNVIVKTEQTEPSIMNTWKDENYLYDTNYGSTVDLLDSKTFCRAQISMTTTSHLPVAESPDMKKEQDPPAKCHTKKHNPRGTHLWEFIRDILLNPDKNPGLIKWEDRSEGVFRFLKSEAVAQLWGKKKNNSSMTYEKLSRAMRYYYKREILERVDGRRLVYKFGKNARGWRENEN
# Outline: as §1
# SPI1 = SPI1 (Homo sapiens, UniProt P17947 1-270); conditions: protein: recombinant; tags: N-terminal GST; dsDNA, one strand shown
# Outline: as §1
# SPIB = SPIB (Homo sapiens, UniProt Q01892 1-262); conditions: protein: recombinant; tags: N-terminal GST; dsDNA, one strand shown
# Outline: as §1
# ELK3 = molecular target: T6, ELK3 (Homo sapiens, UniProt P41970 1-407); conditions: protein: recombinant; tags: N-terminal GST; dsDNA, one strand shown
# T6 sequence: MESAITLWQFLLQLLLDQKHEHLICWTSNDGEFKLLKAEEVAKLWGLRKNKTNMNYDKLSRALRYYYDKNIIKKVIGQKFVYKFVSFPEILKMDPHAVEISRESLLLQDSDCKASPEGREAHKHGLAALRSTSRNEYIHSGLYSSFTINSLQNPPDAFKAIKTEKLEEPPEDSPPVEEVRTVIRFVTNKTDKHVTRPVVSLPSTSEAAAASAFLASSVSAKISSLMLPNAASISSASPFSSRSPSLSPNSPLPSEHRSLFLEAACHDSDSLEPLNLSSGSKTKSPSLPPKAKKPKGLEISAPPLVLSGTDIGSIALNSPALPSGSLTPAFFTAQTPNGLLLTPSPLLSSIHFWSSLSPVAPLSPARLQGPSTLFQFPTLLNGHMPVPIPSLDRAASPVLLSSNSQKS
# Outline: as §1
# FEV = molecular target: T7, FEV (Homo sapiens, UniProt Q99581 1-238); conditions: protein: recombinant; tags: N-terminal GST; dsDNA, one strand shown
# T7 sequence: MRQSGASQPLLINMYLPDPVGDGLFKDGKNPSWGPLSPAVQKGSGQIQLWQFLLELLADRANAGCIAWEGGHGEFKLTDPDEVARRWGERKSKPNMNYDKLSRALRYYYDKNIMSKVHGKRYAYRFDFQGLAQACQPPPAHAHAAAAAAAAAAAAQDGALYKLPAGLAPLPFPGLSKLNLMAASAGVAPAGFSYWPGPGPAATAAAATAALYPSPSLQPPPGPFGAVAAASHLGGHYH
# Outline: as §1
# ETV5 = ETV5 (Homo sapiens, UniProt P41161 1-510); conditions: protein: recombinant; tags: N-terminal GST; dsDNA, one strand shown
# Outline: as §1
# HSF1 = HSF1 (Homo sapiens, UniProt Q00613 1-529); conditions: protein: recombinant; tags: N-terminal GST; chain copies: 3; dsDNA, one strand shown
# Outline: as §1
# SPIC = molecular target: T8, SPIC (Homo sapiens, UniProt Q8N5J4 1-248); conditions: protein: recombinant; tags: N-terminal GST; dsDNA, one strand shown
# T8 sequence: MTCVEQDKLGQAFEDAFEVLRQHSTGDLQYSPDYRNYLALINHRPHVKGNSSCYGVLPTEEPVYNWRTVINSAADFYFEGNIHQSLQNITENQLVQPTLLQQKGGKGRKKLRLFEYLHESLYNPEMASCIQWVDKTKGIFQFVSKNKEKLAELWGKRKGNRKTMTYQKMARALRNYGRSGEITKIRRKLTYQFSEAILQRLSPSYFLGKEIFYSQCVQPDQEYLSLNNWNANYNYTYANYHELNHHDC
# Outline: as §1
# ELF4 = ELF4 (Homo sapiens, UniProt Q99607 1-663); conditions: protein: recombinant; tags: N-terminal GST; dsDNA, one strand shown
# Outline: as §1
# ELK4 = molecular target: T9, ELK4 (Homo sapiens, UniProt P28324-2 1-405); conditions: protein: recombinant; tags: N-terminal GST; dsDNA, one strand shown
# T9 sequence: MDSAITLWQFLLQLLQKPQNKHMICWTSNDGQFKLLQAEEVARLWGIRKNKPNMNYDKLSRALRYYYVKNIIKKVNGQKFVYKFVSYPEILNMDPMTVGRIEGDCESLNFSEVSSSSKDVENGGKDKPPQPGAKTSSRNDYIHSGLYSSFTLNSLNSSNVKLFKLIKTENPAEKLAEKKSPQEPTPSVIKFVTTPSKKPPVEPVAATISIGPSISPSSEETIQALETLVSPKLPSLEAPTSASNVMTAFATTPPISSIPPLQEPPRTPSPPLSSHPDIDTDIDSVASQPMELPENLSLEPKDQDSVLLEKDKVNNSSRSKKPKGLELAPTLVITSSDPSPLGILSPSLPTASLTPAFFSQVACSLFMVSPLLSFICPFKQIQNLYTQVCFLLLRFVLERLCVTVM
# Outline: as §1
# ETV2 = molecular target: T10, ETV2 (Homo sapiens, UniProt O00321 1-342); conditions: protein: recombinant; tags: N-terminal GST; dsDNA, one strand shown
# T10 sequence: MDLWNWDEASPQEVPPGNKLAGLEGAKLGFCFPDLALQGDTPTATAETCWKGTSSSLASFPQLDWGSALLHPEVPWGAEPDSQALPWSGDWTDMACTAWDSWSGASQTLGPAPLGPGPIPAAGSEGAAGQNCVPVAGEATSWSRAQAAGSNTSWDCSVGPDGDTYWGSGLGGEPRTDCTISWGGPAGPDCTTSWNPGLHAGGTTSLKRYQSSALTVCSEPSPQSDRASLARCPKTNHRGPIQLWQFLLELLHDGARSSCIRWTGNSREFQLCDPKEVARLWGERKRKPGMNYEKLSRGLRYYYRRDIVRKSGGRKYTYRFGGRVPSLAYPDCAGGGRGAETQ
# Outline: as §1
# ELF3 = molecular target: T11, ELF3 (Homo sapiens, UniProt P78545 1-371); conditions: protein: recombinant; tags: N-terminal GST; dsDNA, one strand shown
# T11 sequence: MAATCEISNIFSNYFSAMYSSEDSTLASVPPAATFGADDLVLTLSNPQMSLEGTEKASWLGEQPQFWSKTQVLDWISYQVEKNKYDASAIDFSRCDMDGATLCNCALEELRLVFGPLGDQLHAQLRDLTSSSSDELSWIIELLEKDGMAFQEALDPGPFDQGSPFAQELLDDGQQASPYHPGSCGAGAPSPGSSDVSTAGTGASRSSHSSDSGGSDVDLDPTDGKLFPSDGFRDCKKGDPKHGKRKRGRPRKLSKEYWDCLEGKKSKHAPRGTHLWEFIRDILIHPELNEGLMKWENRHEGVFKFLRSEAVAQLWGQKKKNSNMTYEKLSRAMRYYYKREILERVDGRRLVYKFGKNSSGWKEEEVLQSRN
# Outline: as §1
# ETV1 = ETV1 (Homo sapiens, UniProt P50549 1-477); conditions: protein: recombinant; tags: N-terminal GST; dsDNA, one strand shown
# Outline: as §1
# Chain of HSF1 (Q00613 whole entry): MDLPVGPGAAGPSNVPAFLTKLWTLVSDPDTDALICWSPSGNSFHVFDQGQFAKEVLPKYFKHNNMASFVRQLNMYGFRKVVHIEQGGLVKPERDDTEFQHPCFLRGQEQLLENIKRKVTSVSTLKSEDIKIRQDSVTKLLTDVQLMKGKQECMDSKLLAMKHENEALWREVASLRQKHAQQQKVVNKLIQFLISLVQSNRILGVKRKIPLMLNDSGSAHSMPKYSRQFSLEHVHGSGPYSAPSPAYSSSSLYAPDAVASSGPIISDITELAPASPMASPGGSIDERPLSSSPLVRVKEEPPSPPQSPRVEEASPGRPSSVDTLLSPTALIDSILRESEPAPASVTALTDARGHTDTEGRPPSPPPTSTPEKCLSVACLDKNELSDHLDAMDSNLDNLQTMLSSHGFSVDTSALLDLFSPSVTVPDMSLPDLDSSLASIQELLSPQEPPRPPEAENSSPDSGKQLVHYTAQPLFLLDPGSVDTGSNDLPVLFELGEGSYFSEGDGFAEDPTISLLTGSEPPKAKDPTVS
# Chain of ETV5 (P41161 whole entry): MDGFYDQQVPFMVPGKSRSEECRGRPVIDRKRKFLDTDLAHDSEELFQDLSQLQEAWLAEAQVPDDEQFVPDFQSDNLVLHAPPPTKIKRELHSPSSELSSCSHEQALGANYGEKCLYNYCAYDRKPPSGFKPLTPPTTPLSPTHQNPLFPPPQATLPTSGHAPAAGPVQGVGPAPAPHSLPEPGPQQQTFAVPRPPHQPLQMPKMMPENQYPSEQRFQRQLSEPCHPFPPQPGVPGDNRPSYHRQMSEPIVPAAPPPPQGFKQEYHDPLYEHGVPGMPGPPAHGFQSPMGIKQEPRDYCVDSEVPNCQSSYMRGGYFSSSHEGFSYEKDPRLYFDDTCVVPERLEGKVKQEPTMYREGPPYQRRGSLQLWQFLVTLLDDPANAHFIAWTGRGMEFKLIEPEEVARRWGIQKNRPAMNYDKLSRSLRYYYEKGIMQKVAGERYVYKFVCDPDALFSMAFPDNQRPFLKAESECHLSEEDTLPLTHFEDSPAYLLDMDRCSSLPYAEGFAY
# Chain of ELF4 (Q99607 whole entry): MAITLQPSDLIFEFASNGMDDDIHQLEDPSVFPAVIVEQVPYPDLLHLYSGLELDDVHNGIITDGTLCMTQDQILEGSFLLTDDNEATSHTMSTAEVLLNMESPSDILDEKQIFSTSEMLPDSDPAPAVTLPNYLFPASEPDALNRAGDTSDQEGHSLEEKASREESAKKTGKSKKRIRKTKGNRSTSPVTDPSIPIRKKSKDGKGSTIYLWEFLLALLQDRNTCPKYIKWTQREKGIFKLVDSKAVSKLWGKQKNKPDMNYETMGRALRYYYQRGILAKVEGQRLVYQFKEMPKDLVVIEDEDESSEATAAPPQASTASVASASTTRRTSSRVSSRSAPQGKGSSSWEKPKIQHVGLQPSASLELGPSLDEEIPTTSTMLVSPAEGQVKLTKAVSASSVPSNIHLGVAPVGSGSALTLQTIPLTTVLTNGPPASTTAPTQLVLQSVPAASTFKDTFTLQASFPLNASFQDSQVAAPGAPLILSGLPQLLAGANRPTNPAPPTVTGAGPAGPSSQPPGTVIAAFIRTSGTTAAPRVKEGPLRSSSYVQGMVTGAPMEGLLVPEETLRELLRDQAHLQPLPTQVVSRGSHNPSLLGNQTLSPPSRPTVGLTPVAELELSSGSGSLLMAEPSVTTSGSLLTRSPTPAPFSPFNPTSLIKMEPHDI
# Chain of SPIB (Q01892 whole entry): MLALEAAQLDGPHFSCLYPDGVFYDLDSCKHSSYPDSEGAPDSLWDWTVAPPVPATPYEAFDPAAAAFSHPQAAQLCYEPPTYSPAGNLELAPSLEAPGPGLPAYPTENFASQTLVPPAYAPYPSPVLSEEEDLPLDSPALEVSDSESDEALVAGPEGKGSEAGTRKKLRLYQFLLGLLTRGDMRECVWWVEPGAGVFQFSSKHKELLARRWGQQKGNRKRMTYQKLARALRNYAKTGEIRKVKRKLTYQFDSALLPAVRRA
# Chain of ELF1 (P32519 whole entry): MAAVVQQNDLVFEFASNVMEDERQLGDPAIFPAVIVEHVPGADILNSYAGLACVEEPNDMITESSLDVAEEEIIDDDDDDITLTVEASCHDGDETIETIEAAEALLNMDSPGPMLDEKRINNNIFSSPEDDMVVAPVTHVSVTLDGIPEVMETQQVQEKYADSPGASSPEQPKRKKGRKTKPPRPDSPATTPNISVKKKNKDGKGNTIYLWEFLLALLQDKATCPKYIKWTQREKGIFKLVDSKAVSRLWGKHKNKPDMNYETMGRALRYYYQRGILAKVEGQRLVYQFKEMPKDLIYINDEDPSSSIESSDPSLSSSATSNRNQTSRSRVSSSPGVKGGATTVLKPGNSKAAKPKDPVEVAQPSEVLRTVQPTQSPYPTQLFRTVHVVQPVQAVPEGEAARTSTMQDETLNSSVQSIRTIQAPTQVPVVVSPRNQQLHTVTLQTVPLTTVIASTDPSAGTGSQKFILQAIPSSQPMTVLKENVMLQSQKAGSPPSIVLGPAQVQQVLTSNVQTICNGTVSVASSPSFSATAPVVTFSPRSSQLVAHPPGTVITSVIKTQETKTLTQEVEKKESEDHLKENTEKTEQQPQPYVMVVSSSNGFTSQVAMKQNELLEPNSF
# Chain of ETV1 (P50549 whole entry): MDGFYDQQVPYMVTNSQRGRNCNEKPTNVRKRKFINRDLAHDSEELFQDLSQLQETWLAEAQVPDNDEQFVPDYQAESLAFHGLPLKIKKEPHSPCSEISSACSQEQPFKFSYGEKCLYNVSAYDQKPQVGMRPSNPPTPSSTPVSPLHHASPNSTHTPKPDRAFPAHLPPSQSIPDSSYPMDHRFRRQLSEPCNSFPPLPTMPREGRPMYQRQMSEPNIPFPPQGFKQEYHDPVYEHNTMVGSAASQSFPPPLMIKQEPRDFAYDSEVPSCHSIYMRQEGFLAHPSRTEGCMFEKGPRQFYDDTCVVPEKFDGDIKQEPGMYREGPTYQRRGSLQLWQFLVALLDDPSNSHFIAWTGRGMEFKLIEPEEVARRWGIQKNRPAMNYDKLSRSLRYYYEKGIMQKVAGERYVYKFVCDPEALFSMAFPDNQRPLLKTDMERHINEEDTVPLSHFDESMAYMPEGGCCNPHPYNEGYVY
sequence,measurement,setting,value
GTTCCG,binding signal,FLI1,"1.81 fold enrichment (6-mer frequency, TF over GST control)"
same,binding signal,ELK1,"2.02 fold enrichment (6-mer frequency, TF over GST control)"
same,binding signal,GABPA,"1.64 fold enrichment (6-mer frequency, TF over GST control)"
same,binding signal,ERG,"1.95 fold enrichment (6-mer frequency, TF over GST control)"
same,binding signal,ELF1,"1.78 fold enrichment (6-mer frequency, TF over GST control)"
same,binding signal,EHF,"2.05 fold enrichment (6-mer frequency, TF over GST control)"
same,binding signal,SPI1,"2.19 fold enrichment (6-mer frequency, TF over GST control)"
same,binding signal,SPIB,"2.15 fold enrichment (6-mer frequency, TF over GST control)"
same,binding signal,ELK3,"1.71 fold enrichment (6-mer frequency, TF over GST control)"
same,binding signal,FEV,"1.99 fold enrichment (6-mer frequency, TF over GST control)"
same,binding signal,ETV5,"1.94 fold enrichment (6-mer frequency, TF over GST control)"
same,binding signal,HSF1,"1.05 fold enrichment (6-mer frequency, TF over GST control)"
same,binding signal,SPIC,"2.08 fold enrichment (6-mer frequency, TF over GST control)"
same,binding signal,ELF4,"1.64 fold enrichment (6-mer frequency, TF over GST control)"
same,binding signal,ELK4,"1.79 fold enrichment (6-mer frequency, TF over GST control)"
same,binding signal,ETV2,"1.61 fold enrichment (6-mer frequency, TF over GST control)"
same,binding signal,ELF3,"1.82 fold enrichment (6-mer frequency, TF over GST control)"
same,binding signal,ETV1,"2.07 fold enrichment (6-mer frequency, TF over GST control)"
